Results on 60 compounds are retold here after PubChem BioAssay AID1986 (Sanford-Burnham Center for Chemical Genomics, 2009).

The nature of the experiment: cell-free HIV fusion peptide-binding blockers – biochemical, uHTS, fluorescence dequenching, primary screen (AID 1986). Particulars: 30 min, stronger effect = higher value.
The mark [1] stands for this setting: measured here: repeat confirmation average inhibition, at 18.6 µM.

About 890 (0.31%) of roughly 290,000 compounds were called active. No stated cut-off is given here; in the data, active means inhibition mostly above about 52% (no sharp cut-off); inactive means mostly below about 76%. The list comes from a sample in which actives are over-represented; it also holds similar structures and randomly drawn compounds.

As usually defined, the inhibition is the relative decrease from the control value, in per cent. On to `COc1ccc2nc(C)cc(NCc3cccc(C(F)(F)F)c3)c2c1`, for which the inhibition (at 20 µM) is -0.7% (inactive).

Take `CC1=NOC(=O)/C1=C/c1ccc(N(C)C)cc1`: the inhibition (at 20 µM) was -2.2% (inactive).

Consider `COc1cccc(C=N[C@@H](CO)[C@@H](O)c2ccc([N+](=O)[O-])cc2)c1O`, for which the inhibition (at 20 µM) was -1% (inactive).

Consider `CCOc1cc(CNCCCN2CCOCC2)cc(Br)c1OCc1ccccc1Cl`, for which the inhibition (at 20 µM) was 0.9% (inactive).

As for `COc1c(Br)cc(Br)cc1/C=N/NC(=O)c1ccncc1`, the inhibition (at 20 µM) is -1% (inactive).

For the compound `Cc1ccc2c(c1)c(/C=C/c1cc[n+](C)cc1)c(C)n2C`, the inhibition (at 20 µM) was 159% (inactive).

`CCN(CC)S(=O)(=O)c1ccc2c(c1)nc(SCC(N)=O)n2-c1ccc(OC)cc1`: for the setting “at 20 µM”, the inhibition was -1.3% (inactive).

Turning to `C#CCOCCOCCOCCNc1nc(N2CCN(C(=O)[C@H]([C@@H](C)CC)n3cc([C@@H](N)CC(C)C)nn3)CC2)nc(N2CCN(C(=O)[C@H](CCCCN)n3cc([C@@H](N)CO)nn3)CC2)n1`, the inhibition (at 20 µM) was -1.1% (inactive).

`CCN(CC)c1ccc(/C=C/c2cc(-c3ccccc3)c3ccccc3n2)cc1`: the inhibition (at 20 µM) is 96.8% (active).

In the case of `CC(=O)c1ccc2c(c1)C1C=CCC1C(C(=O)O)N2` (stereo not drawn), the inhibition is, setting by setting: (at 20 µM) 58.7% (inactive); under setting [1], 17.4%.

Take `O=C1S/C(=C\c2ccccc2)C(=O)N1CC(O)Cn1c2ccccc2c2ccccc21` (stereo not drawn): the inhibition (at 20 µM) was 0.2% (inactive).

Consider `COc1ccc(CCn2c(=N)c(S(=O)(=O)c3ccc(Cl)cc3)cc3c(=O)n4ccccc4nc32)cc1`, for which the inhibition (at 20 µM) is 195% (inactive).

As to `Cc1ccsc1/C=C/C1=Cc2c(sc(NC(=O)CSc3n[nH]c(N)n3)c2C#N)C(C)(C)C1`, where the note is “at 20 µM”, the inhibition was 2.6% (inactive).

With `O=[N+]([O-])c1ccc(/C=C/C2=NN(c3ccccc3)C(c3ccco3)C2)cc1` (stereo not drawn), the inhibition (at 20 µM) is 35% (inactive).

Turning to `Cc1ccc(C(=O)O)cc1-c1ccc(/C=C2\SC(=O)N(CC(=O)Nc3ccc4c(c3)OCO4)C2=O)o1`, the inhibition runs as follows: (at 20 µM) 69.1% (inactive); under setting [1], 25.2%.

For `CCC1(c2ccccc2)NC(=O)N(CC(=O)Nc2ccc(OC)nc2)C1=O` (stereo not drawn), for the setting “at 20 µM”, the inhibition was 116% (active).

For the compound `O=C(O)c1ccccc1NS(=O)(=O)c1cccc(-n2sc3ccccc3c2=O)c1`, the inhibition (at 20 µM) is 54.9% (active).

Take `CCN(CC)c1ccc(C=O)c(OC)c1`: the inhibition (at 20 µM) was -0.9% (inactive).

For `O=C(N/N=C/c1ccc([N+](=O)[O-])o1)c1cn(-c2ccccc2)nc1-c1ccccc1`, the inhibition is, setting by setting: (at 20 µM) 65.8% (inactive); under setting [1], -1.2%.

As for `CCC(=O)Nc1cccc(NC(=O)c2cccc([N+](=O)[O-])c2C)c1`, the inhibition (at 20 µM) was 1.2% (inactive).

Consider `CCOc1ccc2cc(C(=O)NCc3ccccc3)c(=N)oc2c1`, for which, for the setting “at 20 µM”, the inhibition was 0.1% (inactive).

As to `COC(=O)c1cccc(Cn2nnc3ccccc3c2=O)c1`, the inhibition (at 20 µM) is 0.9% (inactive).

As for `CCOc1ccc(/C=c2\sc3nc(-c4ccco4)nn3c2=O)cc1OCC`, for the setting “at 20 µM”, the inhibition was 21.5% (inactive).

As for `O=C(/C=C\c1ccco1)c1ccc(NC(=O)c2ccco2)cc1`, the inhibition was 58.2% (inactive) (at 20 µM) and 3% under setting [1].

Turning to `Cc1ccc(S(=O)(=O)Nc2nc(-c3ccc(F)cc3)cs2)cc1`, under “at 20 µM”, the inhibition was 20% (inactive).

Take `CC(C)(C)n1nnnc1CN1CCN2CCCC2C1` (stereo not drawn): the inhibition (at 20 µM) was 1.1% (inactive).

Consider `Cc1cc(C)n(-c2nc3ccccc3c(=O)n2OCC(=O)OCc2ccccc2)n1`, for which the inhibition (at 20 µM) is -0.4% (inactive).

For `COc1ccc(CN(CC(=O)NC2CCCC2)C(=O)CN2C(=O)COc3ccccc32)cc1`, the inhibition (at 20 µM) was 0.4% (inactive).

Turning to `CC(CCC(=O)O)C1CC[C@H]2C3CCC4CC(=O)CCC4(C)[C@H]3CC(=O)C12C` (stereo partly drawn), the inhibition (at 20 µM) was -1.2% (inactive).

As to `CCOC(=O)c1c(NC(=O)CSc2ncn[nH]2)sc(C(=O)NC)c1C`, the inhibition (at 20 µM) was -0.5% (inactive).

With `CN(CC(=O)Nc1ccc(C(N)=O)cc1)CC(=O)Nc1ccccc1Br`, the inhibition (at 20 µM) was 0.7% (inactive).

Turning to `NC(=O)c1cc2ccccc2o/c1=N\NC(=O)c1ccncc1`, where the note is “at 20 µM”, the inhibition is -1.9% (inactive).

With `C#CCn1c(-c2cccs2)nc2ccccc21`, the inhibition (at 20 µM) was 0% (inactive).

For the compound `CN(C)c1cccc2c(/C=N/O)ccc(N(C)C)c12`, for the setting “at 20 µM”, the inhibition is -1.6% (inactive).

`O=C(O)CCCCCN1C(=O)/C(=C\c2ccc(-c3ccc(Cl)cc3)o2)SC1=S`: the inhibition (at 20 µM) is 82.2% (active).

With `COC(=O)c1ccc(C(=S)NCC2(N(C)C)CCCCC2)cc1`, the inhibition (at 20 µM) was -0.5% (inactive).

In the case of `COc1ccc(CCNS(=O)(=O)c2cccc3nsnc23)cc1OC`, the inhibition (at 20 µM) was 0.3% (inactive).

`C=CCn1c(C)c(/C=C/c2cc[n+](C)cc2)c2ccccc21`: the inhibition was 103% (active) (at 20 µM) and 81% under setting [1].

Turning to `COc1ccc2cc3[n+](cc2c1OC)CCc1cc2c(cc1-3)OCO2`, the inhibition (at 20 µM) is -1.4% (inactive).

On to `COc1cc(OC)c(OC)cc1CNCCNC(=O)c1ccco1`, for which the inhibition (at 20 µM) was 1.1% (inactive).

For `COc1ccc(C2NC(=O)c3ccccc3O2)cc1` (stereo not drawn), under “at 20 µM”, the inhibition is -1.3% (inactive).

For `c1ccc2sc(NC3=NCN(CC4CCCO4)CN3)nc2c1` (stereo not drawn), the inhibition (at 20 µM) was 1.1% (inactive).

`O=C(O)C(c1ccccc1)N1C(=O)/C(=C/c2cccs2)SC1=S` (stereo not drawn): the inhibition (at 20 µM) was 14.3% (inactive).

As to `CCn1c(SCC(=O)NC(C)C)nnc1-c1cccs1`, the inhibition (at 20 µM) was -1.3% (inactive).

Turning to `COc1ccc2sc(/C=C/c3ccccc3O)[n+](C)c2c1`, the inhibition reads like this: (at 20 µM) 69.1% (active); under setting [1], 88.7%.

In the case of `COc1ccc(/C=C2/SC(=S)N(Cc3ccccc3)C2=O)cc1O`, the inhibition (at 20 µM) is -3.1% (inactive).

Regarding `Cc1ccc(/C=C2\SC(=S)N(C(Cc3ccccc3)C(=O)O)C2=O)cc1` (stereo not drawn), the inhibition (at 20 µM) was 53.9% (active).

As for `O=C1Nc2ccccc2OC1CC(=O)N1CCCC1` (stereo not drawn), the inhibition (at 20 µM) was -2.7% (inactive).

On to `COc1ccc(C(=O)C2CCCN(C(=O)c3csc(C(C)=O)c3)C2)c(C)c1` (stereo not drawn), for which the inhibition (at 20 µM) is 1.4% (inactive).

Take `CCN(CC)C(=O)c1ccc(/C=C/c2c[nH]c3ccccc23)[n+](C)c1`: the inhibition was 91.3% (active) (at 20 µM) and 81.7% under setting [1].

In the case of `O=C(CCCSc1ccccc1)Nc1nc(-c2ccco2)c(-c2ccco2)s1`, the inhibition is 58.7% (inactive) (at 20 µM) and 2.6% under setting [1].

`COc1ccc(OC)c(/C=C2\Oc3cc(OCC(=O)N4CC(O)C[C@H]4C(=O)O)ccc3C2=O)c1` (stereo partly drawn): the inhibition (at 20 µM) is 2.3% (inactive).

`COc1ccc(-c2cc(-c3ccco3)[nH]c(=O)c2C#N)cc1`: the inhibition (at 20 µM) was 48.8% (inactive).

Turning to `O=C1NC(=Nc2ccc(O)cc2)S/C1=C\C=C\c1ccco1`, the inhibition (at 20 µM) is 41.3% (inactive).

Regarding `C=Cn1cc[n+](CC(=O)c2ccc(OC)cc2)c1`, the inhibition (at 20 µM) is -0.9% (inactive).

Regarding `CN(C)CCCN(C(=O)/C=C/c1cccs1)c1nc2c(F)cccc2s1`, where the note is “at 20 µM”, the inhibition is 0.3% (inactive).

In the case of `CCOC(=O)C1CCN(C(=O)Nc2ccc3nc(-c4ccco4)c(-c4ccco4)nc3c2)CC1`, the inhibition (at 20 µM) is 68.6% (active).

In the case of `CNC(=O)c1ccc(-c2cc(C(F)(F)F)nn2C)s1`, the inhibition (at 20 µM) is -1.4% (inactive).

Take `Cc1nc(NC2CCCCC2)c2nnn(Cc3ccccc3Cl)c2n1`: the inhibition (at 20 µM) was 0.5% (inactive).

Regarding `N#CC(c1ccccc1)C1CCN(Cc2ccccc2)CC1` (stereo not drawn), the inhibition (at 20 µM) was 0.8% (inactive).
